Measured values as given in the supplement of paper PMC12645437, “Orthogonal IMiD-Degron Pairs Induce Selective Protein Degradation in Cells” (ACS Chemical Biology, 2025).
In all, about 8,300 sequences were measured (“log2 fold change of degron read counts, EGFP-low vs EGFP+ sorted cells (limma voom), compound-induced degradation”: median about -1.1, highest 2% from about 3.2 on). Only a selection was taken, and the highest values are over-represented in it overall.

Biological target: T1, CRBN, Q96SW2
T1 chain: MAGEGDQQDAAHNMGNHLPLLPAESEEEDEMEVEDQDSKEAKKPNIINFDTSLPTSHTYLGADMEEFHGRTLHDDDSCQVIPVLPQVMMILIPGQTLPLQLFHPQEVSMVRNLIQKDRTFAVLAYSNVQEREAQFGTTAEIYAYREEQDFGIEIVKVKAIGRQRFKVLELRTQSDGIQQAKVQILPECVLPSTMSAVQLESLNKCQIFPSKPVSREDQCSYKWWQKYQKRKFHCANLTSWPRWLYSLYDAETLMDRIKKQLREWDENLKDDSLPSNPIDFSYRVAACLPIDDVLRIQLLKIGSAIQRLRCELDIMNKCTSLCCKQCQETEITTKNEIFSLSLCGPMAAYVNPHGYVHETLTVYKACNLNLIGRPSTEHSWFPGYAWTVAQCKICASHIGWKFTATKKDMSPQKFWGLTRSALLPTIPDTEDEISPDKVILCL
Experiment: log2 fold change of degron read counts, EGFP-low vs EGFP+ sorted cells (limma voom), compound-induced degradation; higher = more compound-induced degradation of the degron-EGFP fusion; degrons are variants of IKZF1/3 zinc finger 2; compound dose not given here
Conditions: Jurkat, 18 h

[1] = compound: compound 19 (5-tert-butyl-thalidomide)
[2] = compound: compound 22 (5-morpholino-thalidomide)
[3] = compound: compound 33 (diphenyl IMiD analogue)
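Also: pooled lentiviral library of zinc finger degron-EGFP fusions in mCherry-positive Jurkat cells, FACS-sorted after compound exposure, with degron abundance counted by next-generation sequencing.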

FFCNQCGHLFTQKGNLLRHIKL [46F_47F_49N_50Q_52G_53H_54L_55F_67L_, Q9UKT9]
log2 fold change of degron read counts [1]: -1.66 | log2 fold change of degron read counts [2]: -2.07 | log2 fold change of degron read counts [3]: -1.87 | log2 fold change of degron read counts (compound: thalidomide): -1.3

FSCDICGAAFTQKGNLLRHIKL [46F_47S_49D_50I_52G_53A_54A_55F_67L_, Q9UKT9]
log2 fold change of degron read counts [1]: 2.34 | log2 fold change of degron read counts [2]: 2.19 | log2 fold change of degron read counts [3]: 1.4 | log2 fold change of degron read counts (compound: thalidomide): 0.487

FMCPICGAQFTQKGNLLRHIKL [46F_47M_49P_50I_52G_53A_54Q_55F_67L_, Q9UKT9]
log2 fold change of degron read counts [1]: 0.245 | log2 fold change of degron read counts [2]: 1.26 | log2 fold change of degron read counts [3]: 2.62 | log2 fold change of degron read counts (compound: thalidomide): 1.97

FECPICGAQFTQKGNLLRHIKL [46F_47E_49P_50I_52G_53A_54Q_55F_67L_, Q9UKT9]
log2 fold change of degron read counts [1]: -0.254 | log2 fold change of degron read counts [2]: -0.469 | log2 fold change of degron read counts [3]: 2.11 | log2 fold change of degron read counts (compound: thalidomide): 2.88

FVCPICGAQFTQKGNLLRHIKL [46F_47V_49P_50I_52G_53A_54Q_55F_67L_, Q9UKT9]
log2 fold change of degron read counts [1]: 0.269 | log2 fold change of degron read counts [2]: 3.03 | log2 fold change of degron read counts [3]: 2.65 | log2 fold change of degron read counts (compound: thalidomide): 2.8

FYCPICGAQFTQKGNLLRHIKL [46F_47Y_49P_50I_52G_53A_54Q_55F_67L_, Q9UKT9]
log2 fold change of degron read counts [1]: 3.2 | log2 fold change of degron read counts [2]: 3.56 | log2 fold change of degron read counts [3]: 2.65 | log2 fold change of degron read counts (compound: thalidomide): 1.7

FSCPICGAQFTQKGNLLRHIKL [46F_47S_49P_50I_52G_53A_54Q_55F_67L_, Q9UKT9]
log2 fold change of degron read counts [1]: 2.37 | log2 fold change of degron read counts [2]: 2.25 | log2 fold change of degron read counts [3]: 1.87 | log2 fold change of degron read counts (compound: thalidomide): 1.54

FTCPICGAQFTQKGNLLRHIKL [46F_47T_49P_50I_52G_53A_54Q_55F_67L_, Q9UKT9]
log2 fold change of degron read counts [1]: 0.221 | log2 fold change of degron read counts [2]: 2.57 | log2 fold change of degron read counts [3]: 2.32 | log2 fold change of degron read counts (compound: thalidomide): 3.06

FFCPICGAQFTQKGNLLRHIKL [46F_47F_49P_50I_52G_53A_54Q_55F_67L_, Q9UKT9]
log2 fold change of degron read counts [1]: 3.07 | log2 fold change of degron read counts [2]: 3.66 | log2 fold change of degron read counts [3]: 2.49 | log2 fold change of degron read counts (compound: thalidomide): 1.8

FKCPICGAQFTQKGNLLRHIKL [46F_47K_49P_50I_52G_53A_54Q_55F_67L_, Q9UKT9]
log2 fold change of degron read counts [1]: -0.0361 | log2 fold change of degron read counts [2]: -1.47 | log2 fold change of degron read counts [3]: -1.09 | log2 fold change of degron read counts (compound: thalidomide): 0.0895

FWCPICGAQFTQKGNLLRHIKL [46F_47W_49P_50I_52G_53A_54Q_55F_67L_, Q9UKT9]
log2 fold change of degron read counts [1]: 3.01 | log2 fold change of degron read counts [2]: 3.69 | log2 fold change of degron read counts [3]: 2.52 | log2 fold change of degron read counts (compound: thalidomide): 1.76

FACPICGAQFTQKGNLLRHIKL [46F_47A_49P_50I_52G_53A_54Q_55F_67L_, Q9UKT9]
log2 fold change of degron read counts [1]: 3.33 | log2 fold change of degron read counts [2]: 2.33 | log2 fold change of degron read counts [3]: 1.68 | log2 fold change of degron read counts (compound: thalidomide): 1.29

FRCPICGAQFTQKGNLLRHIKL [46F_47R_49P_50I_52G_53A_54Q_55F_67L_, Q9UKT9]
log2 fold change of degron read counts [1]: -0.000477 | log2 fold change of degron read counts [2]: 0.626 | log2 fold change of degron read counts [3]: 1.17 | log2 fold change of degron read counts (compound: thalidomide): 1.41

FICPICGAQFTQKGNLLRHIKL [46F_47I_49P_50I_52G_53A_54Q_55F_67L_, Q9UKT9]
log2 fold change of degron read counts [1]: -0.147 | log2 fold change of degron read counts [2]: 2.86 | log2 fold change of degron read counts [3]: 2.84 | log2 fold change of degron read counts (compound: thalidomide): 2.97

FWCEICGRSFTQKGNLLRHIKL [46F_47W_49E_50I_52G_53R_54S_55F_67L_, Q9UKT9]
log2 fold change of degron read counts [1]: 0.727 | log2 fold change of degron read counts [2]: 1.06 | log2 fold change of degron read counts [3]: 0.626 | log2 fold change of degron read counts (compound: thalidomide): -1.3

FWCPVCGAFFTQKGNLLRHIKL [46F_47W_49P_50V_52G_53A_54F_55F_67L_, Q9UKT9]
log2 fold change of degron read counts [1]: 2.23 | log2 fold change of degron read counts [2]: 2.56 | log2 fold change of degron read counts [3]: 1.97 | log2 fold change of degron read counts (compound: thalidomide): 0.614

FICNVCGACFTQKGNLLRHIKL [46F_47I_49N_50V_52G_53A_54C_55F_67L_, Q9UKT9]
log2 fold change of degron read counts [1]: -2.35 | log2 fold change of degron read counts [2]: -0.443 | log2 fold change of degron read counts [3]: 0.594 | log2 fold change of degron read counts (compound: thalidomide): 0.469

FRCNQCGHHFTQKGNLLRHIKL [46F_47R_49N_50Q_52G_53H_54H_55F_67L_, Q9UKT9]
log2 fold change of degron read counts [1]: -2.62 | log2 fold change of degron read counts [2]: -2.49 | log2 fold change of degron read counts [3]: -2.68 | log2 fold change of degron read counts (compound: thalidomide): -2.74

FMCNVCGAVFTQKGNLLRHIKL [46F_47M_49N_50V_52G_53A_54V_55F_67L_, Q9UKT9]
log2 fold change of degron read counts [1]: -2.62 | log2 fold change of degron read counts [2]: -1.87 | log2 fold change of degron read counts [3]: 0.807 | log2 fold change of degron read counts (compound: thalidomide): -0.813

FCCEVCGAWFTQKGNLLRHIKL [46F_47C_49E_50V_52G_53A_54W_55F_67L_, Q9UKT9]
log2 fold change of degron read counts [1]: -0.654 | log2 fold change of degron read counts [2]: -0.581 | log2 fold change of degron read counts [3]: 0.156 | log2 fold change of degron read counts (compound: thalidomide): -0.895

FKCEICGADFTQKGNLLRHIKL [46F_47K_49E_50I_52G_53A_54D_55F_67L_, Q9UKT9]
log2 fold change of degron read counts [1]: -1.37 | log2 fold change of degron read counts [2]: -3.36 | log2 fold change of degron read counts [3]: -2.54 | log2 fold change of degron read counts (compound: thalidomide): -1.55

FFCPQCGAHFTQKGNLLRHIKL [46F_47F_49P_50Q_52G_53A_54H_55F_67L_, Q9UKT9]
log2 fold change of degron read counts [1]: 0.0594 | log2 fold change of degron read counts [2]: 0.455 | log2 fold change of degron read counts [3]: 0.502 | log2 fold change of degron read counts (compound: thalidomide): -0.835

FSCPICGRAFTQKGNLLRHIKL [46F_47S_49P_50I_52G_53R_54A_55F_67L_, Q9UKT9]
log2 fold change of degron read counts [1]: -0.662 | log2 fold change of degron read counts [2]: -1.1 | log2 fold change of degron read counts [3]: 0.646 | log2 fold change of degron read counts (compound: thalidomide): 0.0583

FDCPICGAQFTQKGNLLRHIKL [46F_47D_49P_50I_52G_53A_54Q_55F_67L_, Q9UKT9]
log2 fold change of degron read counts [1]: 2.24 | log2 fold change of degron read counts [2]: 1.5 | log2 fold change of degron read counts [3]: 1.26 | log2 fold change of degron read counts (compound: thalidomide): 2.56

FGCPICGAQFTQKGNLLRHIKL [46F_47G_49P_50I_52G_53A_54Q_55F_67L_, Q9UKT9]
log2 fold change of degron read counts [1]: 3.58 | log2 fold change of degron read counts [2]: 2.65 | log2 fold change of degron read counts [3]: 1.84 | log2 fold change of degron read counts (compound: thalidomide): 1.37

FCCPICGAQFTQKGNLLRHIKL [46F_47C_49P_50I_52G_53A_54Q_55F_67L_, Q9UKT9]
log2 fold change of degron read counts [1]: 2.39 | log2 fold change of degron read counts [2]: 2.66 | log2 fold change of degron read counts [3]: 2.87 | log2 fold change of degron read counts (compound: thalidomide): 1.93

FHCPICGAQFTQKGNLLRHIKL [46F_47H_49P_50I_52G_53A_54Q_55F_67L_, Q9UKT9]
log2 fold change of degron read counts [1]: 2.46 | log2 fold change of degron read counts [2]: 2.8 | log2 fold change of degron read counts [3]: 2.49 | log2 fold change of degron read counts (compound: thalidomide): 1.66

FNCPICGAQFTQKGNLLRHIKL [46F_47N_49P_50I_52G_53A_54Q_55F_67L_, Q9UKT9]
log2 fold change of degron read counts [1]: 2.48 | log2 fold change of degron read counts [2]: 1.86 | log2 fold change of degron read counts [3]: 1.27 | log2 fold change of degron read counts (compound: thalidomide): 1.1

FQCPICGAQFTQKGNLLRHIKL [46F_47Q_49P_50I_52G_53A_54Q_55F_67L_, Q9UKT9]
log2 fold change of degron read counts [1]: 0.697 | log2 fold change of degron read counts [2]: 2.72 | log2 fold change of degron read counts [3]: 2.41 | log2 fold change of degron read counts (compound: thalidomide): 3.65
